# Assay outcomes from PubChem BioAssay.
# Abeta yeast res: restores growth of yeast expressing A-beta42 peptide; yeast expressing A-beta42, growth rescue, OD600, 48 h; response scale: 0% DMSO, 100% iron-clioquinol control; Potency, µM (series often up to 46.1 µM), usual class: activators; 410,000 tested, 0.063% active; AID 1347071; further: nearly all actives have a fitted effect of over 55% in size
#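 Growth rescue measured by 600 nm absorbance after 48 h yeast culture at 30 C with compound. Values normalized between DMSO and an equimolar ferric chloride plus clioquinol control.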
# FUS suppressor: FUS proteinopathy suppression in yeast | S. cerevisiae FUS-expressing, growth rescue, OD600, 24 h | Potency, µM (doses to about 76.6 µM), hits mostly activators | 390,000 tested, 0.24% active | AID 1347120; further: nearly all actives have a fitted effect of over 55% in size
#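 Toxicity suppression screen in FUS-yeast. Cells induced with 2% galactose, starting OD 0.005, treated 24hr at 30C with compounds at multiple final concentrations; growth by OD600.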
# TDP43 rescue: inhibitors of TDP-43 toxicity in yeast. TDP-43 expressing yeast growth rescue, BacTiter-Glo, 24 h. Potency, µM (highest dose often 46.1 µM), usual class: activators. 410,000 tested, 1.8% active. AID 652104; further: nearly all actives have a fitted effect of over 50% in size
#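 Yeast expressing TDP-43 (pregrown in raffinose, seeded at OD600=0.02 in galactose medium) exposed to compounds 24 hr at 30 deg C. Growth read by BacTiter-Glo luminescence; rescue of toxicity appears as increased signal.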
# uPA generation: inhibitors of cell surface uPA generation. Potency, µM (doses to about 38.3 µM), usual class: inhibitors. cell surface uPA generation assay, qHTS. AID 540303. 330,000 tested, 0.31% active; active means well fitted inhibition curve with a large enough effect; inconclusive means small, poorly fitted or top-dose-only effect; inactive means no such curve, though single readings can be large or run the other way; tested in mouse RAW 264.7 cells; further: nearly all actives have a fitted effect of over 55% in size
# aSyn yeast inh: inhibitors of alpha-synuclein toxicity in yeast. Potency, µM (top dose mostly 46.1 µM), actives largely listed as activators. 370,000 tested, 0.14% active. Yeast expressing alpha-synuclein, growth rescue, BacTiter-Glo, 24 h. AID 652106; further: nearly all actives have a fitted effect of over 65% in size
#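 Rescue of yeast growth: cells expressing toxic alpha-synuclein, induced in galactose at OD600 0.02, incubated with compound 24 h at 30 C. ATP luminescence quantified growth; inhibitors of toxicity appear as activators.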
# BCR signal inh: inhibitors of chronic active B-cell receptor signaling | ABC-DLBCL IkBa-CBG/CBR reporter, luminescence ratio, 4 h | Potency, µM (titrated, usually from 46.1 µM), usual class: inhibitors | 340,000 tested, 0.05% active | AID 493014; active means well fitted inhibition curve with a large enough effect in the signal ratio, with a control signal flat, not every such curve was filed as active; inconclusive means small, poorly fitted or top-dose-only effect, or effect the other way, or a change in a side signal; the % refers to the signal ratio
#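 TMD8 human ABC-DLBCL cells with doxycycline-inducible IκBα–green luciferase fusion and unfused red luciferase, in 0.5% FBS medium; compounds up to 46 uM, 4 h at 37C. Green/red luminescence ratio, filter-overlap corrected, fitted to concentration-response curves.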
# Hits are given with their value; – = inactive; ? = inconclusive; · = no result given; [ ] = remark or other dose. Most compounds without a hit are left out; they make up all but 2.3% or so of the library. Unless noted, the call rests on the fitted dose curve; in most records, active means well fitted curve in the direction sought with a large enough effect; inconclusive means small, poorly fitted or top-dose-only effect, or another doubt; inactive means no such curve, though single readings can be large; an effect the other way counts as inactive or inconclusive.
SMILES,Abeta yeast res,FUS suppressor,TDP43 rescue,uPA generation,aSyn yeast inh,BCR signal inh
CNC(=S)Nc1ccc(C23CC4CC(CC(C4)C2)C3)cc1,7.08µM,–,–[0.397 µM],–,–,–
CN(C)Cc1ccc(-c2nc3cccc4c3n2CCNC4=O)cc1,–,–,·,?,·,·
CCc1nnc(NC(=O)CSc2nnc(Cc3cc(=O)[nH]c(=O)[nH]3)n2-c2ccc(OC)cc2)s1,–,–,–,–,–,–
COc1ccccc1NS(=O)(=O)c1cccc(NC(=O)NC2CCCCC2)c1,–,–,–,–,–,–
O=C(NN=C(Cc1ccccc1)Cc1ccccc1)c1ccccc1O,–,–,–,–,–,?
O=Cc1ccc(-c2ccc(Cl)cc2Cl)[nH]1,–,–,20µM,–,–,?
CC12CN3CC(C)(CN(C1)C3c1ccc(OCc3ccccc3)cc1)C2=O (stereo unspecified),–,–,20µM,·,·,·
O=C(Nc1ccc(Br)cc1)c1ccc(Br)c(S(=O)(=O)Nc2cccnc2)c1,–,·,–,–,–,–
CCOc1ccccc1N1CC(c2nc3ccccc3n2Cc2c(C)cc(C)cc2C)CC1=O (stereo unspecified),–,–,–,·,·,·
CC(=O)Oc1ccc(CN2C(=O)C(CCc3ccccc3)ON=C2c2cnccn2)cc1 (stereo unspecified),–,–,14.1µM,·,–,·
Cc1cc(C)n2nc(SCc3cccc(F)c3)nc2n1,–,–,18µM,–,–,?
Cc1cc(C)nc(Nc2cccc(C(F)(F)F)c2)n1,–,–,?,–,–,?
CNC(=O)c1c(NC(=O)/C=C/c2ccccc2)sc2c1CCC2,–,–,18µM,·,–,·
CSc1nc2cc(C)nn2c(-c2ccccc2)c1C#N,–,–,–,–,–,–
COc1cccc(CNc2nc3cc(-c4cccc(Cl)c4)sc3c(=O)n2C)c1,–,–,–,·,–,·
CCOc1ccc(NC(=S)NC(=O)c2c(Br)cnn2C)c([N+](=O)[O-])c1,–,–,16µM,–,–,?
COc1cc(OC)cc(-c2n[nH]c(=S)n2-c2ccc3c(c2)OCO3)c1,–,·,–,–,–,–
Cc1csc2ncc(C(=O)NCc3ccccc3Cl)c(=O)n12,–,–,22µM,–,–,–
O=C(COC(=O)Cc1ccccc1F)Nc1ccc(SC(F)F)cc1,–,–,10µM,–,–,?
COc1ccc2nc(SCC(=O)N(C)C3CCCCC3)[nH]c2c1,–,·,–,–,–,?
O=C(NCC1CCN(C(=O)c2c(F)c(F)c(F)c(F)c2F)CC1)c1c(F)c(F)c(F)c(F)c1F,–,·,12.6µM,?,–,–
Cc1cc(OC(=O)c2ccc(C(C)(C)C)cc2)c([N+](=O)[O-])c(=O)[nH]1,–,–,16µM,?,–,–
O=C(/C=C/c1ccccc1)CC(O)(c1ccccc1)C(F)(F)C(F)F (stereo unspecified),–,–,?,?,–,?
Cc1ccc(C(=O)/C=C/c2ccc3ncccc3c2)cc1,–,–,12.6µM,–,–,–
O=C(NCc1ccncc1)c1ccccc1Nc1ccc(SC(F)F)cc1,–,–,?,–,–,–
SMILES,Abeta yeast res,FUS suppressor,TDP43 rescue,uPA generation,aSyn yeast inh,BCR signal inh
CCCCN(CC)CCCNC(=O)c1cc2c(=O)oc3ccc(C)cc3c2s1,–,–,–,·,·,·
COc1ccc(C(=O)NCC2OCCc3ccccc32)c(O)c1 (stereo unspecified),–,–,14µM,–,–,?
CC(C)c1ccc2oc(=O)cc(CN3CCN(c4ccc(F)cc4)CC3)c2c1,–,–,14µM,–,–,–
COC(=O)N1C(=O)[C@@](c2ccccc2)(C2CCCC2)N1C(=O)OC,–,–,?,7.1µM,–,?
O=c1c2ccccc2nc(SCc2cccc(F)c2)n1-c1cccc(S(=O)(=O)N2CCCC2)c1,–,·,–,–,–,–
CN1C(=O)C(=O)N(CC(=O)Nc2ccccc2OC(F)F)C1=O,–,–,–,–,–,–
O=C(/C=C/c1ccco1)OCn1nnc2ccccc2c1=O,–,–,?,–,–,–
COc1ccccc1C(=O)NNC(=O)CCCN1C(=O)/C(=C/c2cccs2)SC1=S,–,·,–,–,–,?
O=C(c1sc2ccccc2c1Cl)N1CCN(c2ncccn2)CC1,–,–,?,–,–,?
COc1ccc(Cn2c(C(=O)O)c(CNCc3ccc(OC)cc3OC)c3ccc(C)cc32)cc1,–,–,–,·,·,·
COC(=O)c1sccc1NC(=O)Nc1ccccc1Cl,–,–,11.2µM,–,–,–
COc1cc(C(O)c2nc(-c3cc(F)cc(F)c3)cs2)ccc1F (stereo unspecified),?,–,35µM,·,?,·
Cc1nn(C)c2c1c(C(F)(F)F)cc(=O)n2CC(=O)N1CCN(c2ccccc2F)CC1,–,?,22µM,·,·,·
Cc1ccc(-c2csc3ncnc(SCC(=O)NCc4ccc5c(c4)OCO5)c23)cc1,–,–,–,–,–,–
CCC(CC)NC(=O)O[C@H]1CC[C@@]23CCCN2C(=O)CCC[C@H]3[C@H]1C,·,–,·,·,·,·
COc1cccc(CN2CCN(C(=O)c3ccco3)CC2)c1,–,–,–,–,–,–
CC(C)(C)OC(=O)NCCc1nnc(SCc2ccc(Cl)cc2)o1,–,?,18µM,–,–,–
CCOC(=O)Cc1csc(NC(=O)c2ccc3ncsc3c2)n1,–,–,14µM,–,–,?
COc1cc(Cc2ccc(N)c(OC)c2)ccc1N,–,–,–,–,–,–
COc1cccc(C(=O)N2CCC(c3nc4ccccc4s3)CC2)c1,–,–,–,·,·,·
O=S(=O)(c1cccc2nsnc12)N1CCN(c2ccccc2F)CC1,–,–,16µM,–,–,–
COc1cccc(C2CC(=O)Nc3c2ccc(C)c3C)c1OC (stereo unspecified),–,–,18µM,·,·,·
Cc1ccc(CNC(=O)C(C)n2c(=O)cc(-c3ccccc3)c3c(C)nn(C)c32)cc1 (stereo unspecified),–,–,22µM,·,·,·
O=C(C[C@H]1C/C=C\C[C@H](Cc2ccc(F)cc2)C(=O)O[C@@H](c2ccccc2)CNC1=O)N[C@H](CO)Cc1ccccc1,–,28µM,–,–,–,–
S=c1nc(C23CC4CC(CC(C4)C2)C3)[nH][nH]1,–,–,–,–,–,–
CCOc1ccc(S(=O)(=O)N(CC(=O)NCc2ccccc2OC)c2ccccc2)cc1,–,–,–,·,·,·
Cc1ncc([N+](=O)[O-])n1CCOC(=O)C12CC3CC(CC(C3)C1)C2,–,–,?,–,–,–
Cc1ccc(C2=NOC3(CC(=O)N(c4ccccc4)C3=O)C2)cc1 (stereo unspecified),–,–,–,–,–,–
CCN1CCN(c2c(S(=O)(=O)c3ccc(OC)cc3)cnc3cc(OC)c(OC)cc23)CC1,–,–,–,·,·,·
